Source: PubChem (The Scripps Research Institute Molecular Screening Center)
Most compounds without a hit are left out; they make up all but 1.7% or so of the library.
GSTO1 counter: counter-screen for RBBP9 inhibitors: inhibitors of human GSTO1. P78417. recombinant GSTO1, activity-based probe fluorescence polarization. inhibition, % at 5.96 µM. hit rate 1.1% among 300,000. AID 1974;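 active = inhibition above the campaign mean inhibition plus 3 SD, cut at about 35% in these data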;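 also: 0% = GSTO1-1 with DMSO and 100% = wells lacking GSTO1-1 enzyme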
LYPLA2 counter: counter-screen for PME1 inhibitors: inhibitors of human LYPLA2 | hit rate 0.38% among 320,000 | O95372 | inhibition, % at 5.9 µM | recombinant LYPLA2, FP-Rh probe fluorescence polarization;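 active = inhibition above the screen-wide mean plus 3 SD, limit set per campaign, cut at about 26% in these data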;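 also: 0% = LYPLA2 with DMSO and 100% = wells lacking LYPLA2 enzyme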
PAD4 inh: inhibitors of human PAD4; AID 485272; hit rate 0.41% among 330,000; inhibition, % at 6.36 µM; recombinant PAD4, RCA probe fluorescence polarization;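 active = percent inhibition above a cutoff equal to the mean of all tested compounds plus 3 SD, cut at about 15% in these data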;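 also: 0% = PAD4 with RCA probe and DMSO and 100% = probe without PAD4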
EBNA-1 inh: blocks EBNA-1 binding to DNA. EBNA-1 DNA binding, fluorescence polarization. inhibition, % at 14.8 µM. hit rate 0.34% among 300,000. AID 1950; in the data active = inhibition above about 28%
ZTA DNA inh: counter-screen for EBNA-1 inhibitors: inhibitors of Epstein-Barr virus ZTA; P03206; ZTA-DNA binding, fluorescence polarization; inhibition, % at 11 µM; hit rate 0.15% among 320,000; AID 2234; in the data active = inhibition above about 33%
LYPLA1 counter: LYPLA1 (human) inhibition in PME1 counter-screen | recombinant LYPLA1, FP-Rh probe fluorescence polarization | AID 2174 | hit rate 0.16% among 320,000 | inhibition, % at 5.9 µM | O75608;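 active = inhibition above the mean of all tested compounds plus 3 SD, set per campaign, cut at about 14% in these data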;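 also: inhibitors block serine hydrolase probe labeling of LYPLA1 so polarization falls; 0% = enzyme with DMSO and 100% = wells lacking LYPLA1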
GSTO1 confirm: confirmation of human GSTO1 inhibitors | shares compounds with GSTO1 counter | recombinant GSTO1, probe fluorescence polarization | inhibition, % at 5.96 µM | hit rate 54% among 2,400;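 active = inhibition above the primary screen's cutoff, its mean inhibition plus 3 SD, cut at about 35% in these data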;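 also: loss of polarization as inhibitors block binding of rhodamine sulfonate ester activity probe; 0% = GSTO1 with DMSO and 100% = wells lacking GSTO1 enzyme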
The depositor's hits bear a star; . = no result shown.

SMILES	GSTO1 counter	LYPLA2 counter	PAD4 inh	EBNA-1 inh	ZTA DNA inh	LYPLA1 counter	GSTO1 confirm
CC(C)c1ccc(CN2CCN(C(=O)CSc3nnnn3C3CC3)CC2)cc1	.	16.4	2.8	.	-7.2	1.6	.
CN1CCN(C2=C(Cl)C(=O)C(c3cnc(N4CCCCC4)s3)=C(Cl)C2=O)CC1	83.8*	8.2	22.5*	-15.0	5.7	0.4	19.0
Cc1cc(=O)[nH]c(-n2[nH]c(C)cc2=O)n1	26.4	-4.3	-1.2	-2.6	-8.1	0.9	.
O=C(COC(=O)/C=C/c1ccc(F)cc1)Nc1cc(C(F)(F)F)ccc1N1CCOCC1	6.8	-8.0	2.2	8.3	3.7	-2.0	.
Nc1ccc2nn(-c3ccc(F)cc3)nc2c1	43.3*	-4.5	-3.9	-2.7	-1.4	-5.0	47.6*
C=CCSC1=N/C(=C\C=C\c2ccco2)C(=O)S1	44.7*	3.6	-0.9	4.0	15.5	3.1	18.9
COc1ccc(CNC(=O)c2c(C)oc3c2C(=O)c2ccccc2C3=O)cc1	52.7*	-1.6	-6.6	0.7	16.2	-0.4	35.4*
CCCC[n+]1ccn(C2=C([O-])c3ccccc3C(=O)/C2=N\S(=O)(=O)c2ccc(Br)cc2)c1	78.3*	4.5	-9.9	2.4	19.7	-1.5	74.2*
O=C(CCl)Nc1ccccc1C(=O)c1ccccc1	81.9*	3.2	2.5	-3.0	-0.6	5.3	98.5*
O=C(CCl)NNC(=O)c1c(O)c2ccccc2[nH]c1=O	88.7*	4.0	1.3	11.8	20.2	3.2	96.9*
CCCN1CCC(=O)N([C@H](CSc2ccc(Br)cc2)c2ccccc2)CC1	52.6*	-3.1	0.6	4.9	-22.0	-1.8	7.9
O=C(COC(=O)Cn1nnc(-c2ccccc2)n1)Nc1cc(F)ccc1F	.	.	-0.1	.	.	.	.
Cc1ccc(C(=O)c2coc3cc([N+](=O)[O-])c(O)c([N+](=O)[O-])c23)cc1	37.6*	3.0	1.3	1.5	-0.3	4.1	19.2
COc1ccc(NC(=O)Nc2cccc3c2O[C@H](CN(C)S(=O)(=O)c2cn(C)cn2)[C@@H](C)CN([C@H](C)CO)C3=O)cc1	.	.	-1.1	.	.	.	.
Cc1ccc(S(=O)(=O)/N=C2\C(=O)c3ccccc3C([O-])=C2n2cc[n+](CCC(C)C)c2)cc1	75.8*	3.0	-5.7	4.9	9.6	-0.7	70.6*
O=c1c2ccccc2sn1-c1ccc(S(=O)(=O)N2CCCCC2)cc1	-6.0	-0.6	6.3	7.9	12.9	-4.3	.
CC(C)[C@H](NC(=O)C1CC(=O)N(c2ccc3c(c2)OCO3)C1)C(=O)NC1CCCC1 (stereo partly drawn)	12.8	5.1	-0.8	2.5	0.1	4.5	.
CNc1ccc(Br)cc(C(=O)/C=C/c2cc(OC)ccc2OC)c1=O	40.0*	7.7	-1.4	0.6	3.1	-1.1	13.3
CCOC(=O)Cc1csc(NC(=O)NC2(C(F)(F)F)Oc3cc(Cl)c(Cl)cc3O2)n1	44.2*	-2.5	-3.9	7.2	-5.5	-1.9	7.7
O=C(C1=NN[C@@H]2C(=O)N(c3cccc(F)c3)C(=O)[C@H]12)c1cnccn1	-8.3	-2.2	0.1	-17.4	2.3	0.3	.
O=c1c2ccccc2[nH]c2ccc(O)cc12	45.7*	-4.3	-2.2	3.5	-2.5	1.2	20.7
CC(C)CNC(=O)NC1(C(F)(F)F)Oc2ccccc2O1	50.6*	3.3	-1.6	3.5	-9.9	3.0	6.8
O=C(NC1CCCCC1)C(c1ccccc1F)N(Cc1ccco1)C(=O)c1ccccn1 (stereo not drawn)	37.8*	-3.5	-3.8	6.1	3.0	0.5	7.0
O=C(NCc1cccnc1)NC1(C(F)(F)F)Oc2ccccc2O1	41.4*	2.5	-5.1	-4.1	5.1	3.2	2.4
COC(=O)c1cccc(NC(=O)CCN2C(=O)C3CC=CCC3C2=O)c1 (stereo not drawn)	.	-0.6	-1.3	.	2.4	-0.5	.
CCOc1ccc(C(C)=O)cc1COC(=O)CCc1cc(OC)c(OC)c(OC)c1	5.0	-4.9	1.6	-4.6	-9.6	-1.2	.
CCCC(=O)N1CCCC(c2nc(-c3cccc(OC)c3)no2)C1 (stereo not drawn)	11.3	2.1	1.9	-0.8	13.3	0.4	.
CC1(OC(=O)C2CCCC2)C(=O)C=C2C=C3CCCCN3C=C2C1=O (stereo not drawn)	51.4*	5.9	-0.3	-13.7	-2.8	1.6	11.4
